Pf growth 48h – Primary qHTS for delayed death inhibitors of the malarial parasite plastid, 48 hour incubation | P. falciparum luciferase growth in erythrocytes, 48 h | Potency, µM (doses to about 28.7 µM), most hits filed as inhibitors | actives 5.9% (n = 310,000)
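Growth was read as firefly luciferase luminescence after a 48 h, 37 C, 5% CO2 exposure of compounds to reporter-bearing P. falciparum cultures (0.1% parasitemia, 2% hematocrit final) in Albumax-supplemented RPMI 1640.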
CHX counter – Cycloheximide Counterscreen for Small Molecule Inhibitors of Shiga Toxin. cell reporter, cycloheximide protein synthesis inhibition counterscreen. max response, %. actives 12% (n = 300,000); in the data active = max response mostly above about 13%, no sharp cut-off; inactive = mostly below about 14%; also: read at 38.3 µM for the half of the compounds with a filed dose
LmPK inh – qHTS Assay for Inhibitors of Leishmania Mexicana Pyruvate Kinase (LmPK) | Q27686 | purified LmPK, Kinase-Glo ATP luminescence, 1 h | Potency, µM (highest dose often 57.5 µM), usual class: inhibitors | actives 0.37% (n = 290,000) | AID 1721, 2009
Target sequence (Q27686 whole entry, looked up): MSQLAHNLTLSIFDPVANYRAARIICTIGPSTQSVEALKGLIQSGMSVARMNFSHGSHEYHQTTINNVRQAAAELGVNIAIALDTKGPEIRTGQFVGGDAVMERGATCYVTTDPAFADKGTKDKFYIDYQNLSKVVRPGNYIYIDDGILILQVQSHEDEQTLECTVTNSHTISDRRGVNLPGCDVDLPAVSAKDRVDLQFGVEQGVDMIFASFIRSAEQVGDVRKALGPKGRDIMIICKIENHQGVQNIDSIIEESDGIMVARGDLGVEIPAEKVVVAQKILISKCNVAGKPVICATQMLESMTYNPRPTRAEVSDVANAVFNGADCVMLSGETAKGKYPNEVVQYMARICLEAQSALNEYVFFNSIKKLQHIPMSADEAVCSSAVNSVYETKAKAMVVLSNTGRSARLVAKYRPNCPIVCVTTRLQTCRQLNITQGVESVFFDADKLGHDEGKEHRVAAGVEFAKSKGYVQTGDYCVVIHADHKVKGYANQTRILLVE
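ATP generated from ADP (0.1 mM) and PEP (0.5 mM) by 0.1 nM LmPK over 1 h at room temperature (pH 7.2 imidazole buffer) was detected by coupled luciferase luminescence. Values were normalized to uninhibited and no-enzyme wells.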
Pf growth 96h – Primary qHTS for delayed death inhibitors of the malarial parasite plastid, 96 hour incubation. actives 6.9% (n = 320,000). P. falciparum luciferase reporter growth, 96 h. Potency, µM (highest dose often 28.7 µM), usual class: inhibitors
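Cell-based qHTS: luciferase-tagged P. falciparum in erythrocytes (2% hematocrit, 0.05% parasitemia final) incubated with compounds for 96 hours, 37 C, 5% CO2; luciferase detection reagent then added and luminescence measured.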
Shiga toxin inh – A qHTS for Small Molecule Inhibitors of Shiga Toxin; Vero cells, Shiga toxin protein synthesis inhibition reporter; inhibition, % at 38.7 µM; actives 9.2% (n = 290,000); AID 2315, 2010; in the data active = inhibition mostly above about 28%, no sharp cut-off; inactive = mostly below about 43%
A number is an active result; 0 = inactive; ? = inconclusive; - = no result given; [ ] = another dose, or the depositor's remark. Most compounds without a hit are left out; they make up all but 22% or so of the library. Unless noted, calls follow the shape of the dose curve; as a rule, active = well fitted inhibition curve with a large enough effect; inconclusive = small, poorly fitted or top-dose-only effect, or another doubt; inactive = no such curve, though single readings can be large or run the other way.

SMILES	Pf growth 48h	CHX counter	LmPK inh	Pf growth 96h	Shiga toxin inh
Cc1ccc(C2=CSC3=NCCN23)c(C)c1	?	0	0	?	0
COc1ccc(NC(=O)c2ccccc2C)c(OC)c1	0	0	0	?	0
O=C1CC(c2cccc(O)c2)Oc2ccccc21 (configuration not stated)	0	-	-	0	-
CCC1=C(OC(=O)N(CC)CC)N2C(=O)OC(=NCc3ccccc3)[C@]2(C)[C@H]2C1=CC[C@H]1C(=O)NC(=O)[C@H]12	?	0	0	0	0
CC(=O)n1c2ccccc2c2ccccc21	0	0	0	0	0
Cc1c(C)n(C)c2ccc(C(=O)NCCCN3CCN(c4ccc(F)cc4)CC3)cc12	?	0	0	0	0
Cc1ccc(NC(=S)NCCc2ccc(S(N)(=O)=O)cc2)cc1C	0	0	0	0	0
COC(=O)c1ccccc1NC(=O)NC1CCC(C)CC1 (configuration not stated)	0	16.3	0	0	33.7
COc1cccc(C2CC(c3cccs3)=NN2C(=O)CCC(=O)O)c1OC (configuration not stated)	?	11	0	0	0
CC1CCCN(c2nc3ccsc3c(=O)s2)C1 (configuration not stated)	0	44	0	-	119
CCOc1ccc(-n2c(N)c(-c3nc4ccccc4[nH]3)sc2=S)cc1	0	0	0	-	0
Cc1cc(C(=O)Nc2cccc3ccccc23)co1	0	14.2	0	?	0
Cc1c(C(=O)c2ccc(Cl)cc2Cl)cnc2cc3c(cc12)OCO3	8.28µM	0	0	13.1µM	0
CCOc1ccccc1C(C(=O)NC1CCCCC1)N(C(=O)c1csnn1)C1CC1 (configuration not stated)	0	0	0	?	0
O=C(CCN1Cc2ccccc2C1)c1ccc2c(c1)OCCO2	?	19	0	-	0
COc1ccc(C(=O)NCCSc2ccccn2)cc1	0	32	0	?	53
O=C(NCCN1CCOCC1)c1cc(-c2ccc(Cl)c(Cl)c2)on1	0	0	0	0	0
CCN(C(=O)/C=C/c1ccc(OC)cc1)C1CCCCC1	0	12	0	?	0
CC(C)(C)C(=O)OCc1cn(-c2ccccc2)nn1	0	30	0	0	59
COc1ccc(C/C(N)=N/OC(=O)Cc2ccccc2)cc1	0	0	0	?	0
CNc1ccc2nc3ccccc3[n+](C)c2c1	0.165µM	35.2	0	0.165µM	66.6
CCOC(=O)c1cnc2ccc(C(=O)OC)cc2c1Nc1ccc2c(c1)OCCO2	?	0	0	10µM	0
C/C=C(\C)c1nnc(NC(=O)C(C)C)s1	0	19	0	0	0
CN1CCS/C1=C\C=C1/SC(=S)N(CC(=O)O)C1=O	0	0	0	0	0
COc1cc2c(cc1NC(=O)CSc1ccccc1)oc1ccccc12	0	29	0	0	0
SMILES	Pf growth 48h	CHX counter	LmPK inh	Pf growth 96h	Shiga toxin inh
CCOc1cc([N+](=O)[O-])c2nc(N)sc2c1	0	0	0	0	0
C=CCOc1ccc2ccccc2c1CNc1ncn[nH]1	?	0	0	-	0
O=C(Nc1ccccc1N1CCCC1)c1cc2ccccc2o1	?	52	0	0	97
Cc1c(CCOC(=O)C23CC4(C)CC(C)(CC(C)(C4)C2)C3)sc[n+]1CC(=O)c1ccccc1	?	0	0	0	0
Cc1ccc(/C=N/n2c(C3CCCCC3)n[nH]c2=S)cc1	?	0	0	?	0
Clc1ccc(OCCCN2CCCCC2)c(Br)c1	0	71	0	?	12
c1ccc(Cc2nc3ccccc3o2)cc1	-	0	0	0	0
CC(NC(=O)c1ccco1)C(=O)OC(C)C(=O)NCc1ccccc1 (configuration not stated)	0	0	0	0	0
Cc1cc(C)c(C#N)c(SCC(=O)c2ccc(Cl)cc2Cl)n1	13µM	0	0	10µM	0
O=[N+]([O-])c1cc(S(=O)(=O)N2CCOCC2)ccc1OCc1cccc(Cl)c1	0	-	-	?	-
CCCC/C=C/C(NC(=O)CCc1ccccc1)c1ccccc1 (configuration not stated)	?	0	0	8.3µM	0
O=C(N/N=C/c1cn(-c2ccccc2)nc1-c1ccccc1)c1ccco1	3.29µM	20.8	0	0	42.0
COc1ccc(CNC(=O)C2CCN(S(=O)(=O)c3ccc4c(c3)CC(C)N4C(=O)C3CC3)CC2)cc1 (configuration not stated)	?	0	0	15µM	0
COc1ccc(CCN2CC(O)=C(c3nc4ccccc4c(=O)[nH]3)C2=N)cc1OC	13µM	0	0	-	0
CCN1C=C(C(=O)OC)C(c2cccc(C)c2)C(C(=O)OC)=C1	-	0	0	11.7µM	0
COc1ccc(CNC(=O)C2CCCN2)cc1OC (configuration not stated)	0	0	0	0	0
C#CCO[C@@H]1C[C@H](n2cnc3c(NC(=O)c4ccccc4)ncnc32)O[C@@H]1CO	0	21.2	0	0	0
c1ccc(SCCN2CCc3ccccc3C2)cc1	0	27.2	0	?	0
COCCn1cnnc1SCC(=O)Nc1ccc(Br)cc1F	0	0	0	0	0
CCn1c(SCC(=O)N(C)CC(=O)Nc2ccc(F)c(F)c2F)nnc1-c1ccco1	0	0	0	0	0
COc1ccccc1NC(=O)CN1CCN(c2ccccc2)CC1	0	0	0	?	0
Cc1ccc(S(=O)(=O)NC(C(=O)N2CCOCCOCCOCC2)c2ccccc2)cc1 (configuration not stated)	0	0	0	0	0
CN(C)CCNc1nc2c(c(=O)[nH]c(=O)n2C)n1CC(O)COc1ccc(Cl)cc1 (configuration not stated)	0	0	0	0	0
CCOC(=O)c1c(NC(=O)c2ccn(CC)n2)sc2c1CCC2	0	0	0	?	0
COCCN(C(=O)CSc1nc2ccccc2c(=O)n1CC(C)C)c1c(N)n(Cc2ccccc2)c(=O)[nH]c1=O	10.4µM	0	0	0	0
CC(C)c1ccc(NC(=O)CCNS(=O)(=O)c2cccc3nsnc23)cc1	0	0	0	-	0
Cc1cc(/C=C2\SC(=S)N(C)C2=O)c(C)n1-c1ccc(O)cc1	0	51.6	0	0	69.6
O=S(=O)(NCC1CCCN(Cc2ccccc2O)C1)c1cccc2cccnc12 (configuration not stated)	?	0	0	0	0
CC(=O)c1ccc(-c2nc3ccccc3n2C)o1	0	36.4	15.8µM	0	56.5
O=C(Nc1nccs1)c1ccccc1Br	0	27.6	0	?	0
